Compounds with a hit are over-represented: about 7.4% of the library has one in this group of screens.
ELG1 genotox = genotoxicity induction in ELG1-luciferase HEK293T cells; HEK293T ELG1-luciferase reporter, luminescence, 16 h; Potency, µM (top dose mostly 46 µM), inactives show at the top dose activity change, positive = activation, actives largely listed as activators; 330,000 tested, 1.3% active; AID 504466; further: % of control where 0% means no effect; nearly all actives have a fitted effect of over 60% in size
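Reporter readout depends on ELG1 protein level, which increases with genetic stress. After 16 hr compound exposure at 37 °C, luciferase activity was quantified using ONE-Glo.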
Rab9 promoter act = activators of Rab9 promoter; Huh7 Rab9 promoter-luciferase reporter, luminescence, 24 h; Potency, µM (titrated, usually from 9.22 µM), inactives show at the highest dose activation, negative = inhibition, usual class: activators; 320,000 tested, 2.8% active; AID 485297; further: % of control where 0% means no effect; nearly all actives have a fitted effect of over 60% in size
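Using Huh7 cells stably transfected with Rab9 promoter–luciferase, compounds were incubated 24 h at 37 °C, 5% CO2; luciferase luminescence was read 10 min after reagent addition.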
SMN2 splice up = increases expression of the SMN2 splice variant; HEK293 SMN2-luciferase splicing reporter, luminescence, 30-36 h; Potency, µM (top dose mostly 46.1 µM), for inactives: at the top dose activity change, positive = activation, most hits filed as activators; 210,000 tested, 2.8% active; further: % of control where 0% means no effect; nearly all actives have a fitted effect of over 55% in size
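HEK293 cells carry an SMN2 minigene-luciferase reporter in which exon 7 inclusion puts luciferase in frame. Cells were seeded at 2000 cells/well, attached for 10-12 hours, then exposed to compounds for 30-36 hours at 37C before ONE-Glo luminescence.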
FLuc counter = inhibits or activates purified firefly luciferase, miR-21 counter-screen; P08659; purified FLuc, Km substrates, luminescence inhibition; Potency, µM (doses to about 57.5 µM), inactives show top-dose activity change, negative = inhibition, most hits filed as inhibitors; 360,000 tested, 6.9% active; AID 588342;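 further: plate controls were vehicle for no effect and reference inhibitor for full effect; nearly all actives have a fitted effect of over 55% in size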
Target sequence (P08659 whole entry, looked up): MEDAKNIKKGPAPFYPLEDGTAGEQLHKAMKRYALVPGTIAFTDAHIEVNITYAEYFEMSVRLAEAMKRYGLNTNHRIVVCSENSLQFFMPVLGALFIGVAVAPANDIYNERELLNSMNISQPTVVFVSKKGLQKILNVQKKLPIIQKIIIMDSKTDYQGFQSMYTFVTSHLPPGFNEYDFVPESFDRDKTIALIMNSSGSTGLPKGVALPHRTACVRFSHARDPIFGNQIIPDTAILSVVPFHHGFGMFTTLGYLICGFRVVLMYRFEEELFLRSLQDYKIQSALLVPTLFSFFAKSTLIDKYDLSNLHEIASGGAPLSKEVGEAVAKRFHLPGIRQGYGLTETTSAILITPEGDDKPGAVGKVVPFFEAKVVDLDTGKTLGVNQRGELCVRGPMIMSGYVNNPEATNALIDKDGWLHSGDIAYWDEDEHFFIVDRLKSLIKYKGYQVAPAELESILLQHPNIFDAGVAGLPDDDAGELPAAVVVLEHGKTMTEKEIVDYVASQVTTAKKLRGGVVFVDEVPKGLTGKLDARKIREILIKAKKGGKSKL
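Biochemical qHTS of compounds, final roughly 60 µM downward over six points, against 10 nM purified firefly luciferase using Km concentrations of substrates (10 uM D-luciferin, 10 uM ATP) in Tris acetate pH 7.5 buffer; luminescence output.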
NPC1 promoter act = activators of NPC1 promoter; Huh7 NPC1 promoter luciferase reporter, 24 h; Potency, µM (titrated, usually from 9.22 µM), for inactives: at the highest dose activation, most hits filed as activators; 320,000 tested, 2.4% active; AID 485313; further: % of control where 0% means no effect; nearly all actives have a fitted effect of over 60% in size
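NPC1 promoter–luciferase Huh7 cells; 24 h compound; luminescence.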
The depositor's hits bear a star; ? = inconclusive; nt = no result given; [ ] = remark or other dose. The call rests on the fitted dose curve; in most records, active means well fitted curve in the direction sought with a large enough effect; inconclusive means small, poorly fitted or top-dose-only effect, or another doubt; inactive means no such curve, though single readings can be large; an effect the other way counts as inactive or inconclusive. Potency means the concentration at half of the fitted maximal effect.

SMILES | ELG1 genotox | Rab9 promoter act | SMN2 splice up | FLuc counter | NPC1 promoter act
CCOCCCn1c(SCC(=O)Nc2ccc(F)cc2)nc2c(sc3ccccc32)c1=O | nt | nt | nt | 1% | nt
c1ccc(-c2noc(-c3ccc4c(c3)OCO4)n2)cc1 | 0.41µM* | 0.28µM* | 5µM* | 0.48µM* | 0.45µM*
O=c1oc2ccccc2cc1-c1ccc(O)cc1 | ? | 3.5µM* | ? | 12µM* | ?
CC(C)=CC(=O)Nc1nnc(C)s1 | 15% | 16% | ? | -17% | 9%
O=C(NCc1cccs1)c1cc(-c2ccccc2)on1 | 7.3µM* | 2.5µM* | 25µM* | ? | 2.5µM*
CCOc1ccc2c(c1)c(=O)c(C(=O)c1ccc3c(c1)OCO3)cn2Cc1cccc(F)c1 | nt | nt | -13% | -3% | nt
CC(=O)Nc1nc2ccc(C(=O)NC3CCCCC3)cc2s1 | 0% | 2% | -3% | -17% | -1%
O=C(Nc1nnc(-c2cccs2)o1)c1cccc(Oc2ccccc2)c1 | -9% | 7% | 1% | -16% | 3%
COc1ccccc1-n1cnc2cc(NCc3ccccc3O)ccc21 | 6% | 13% | nt | ? | -2%
CCCc1nn2c(=O)cc(COC(=O)c3ccccc3NC(=O)c3ccc(OCC)cc3)nc2s1 | nt | nt | nt | -12% | nt
O=S(=O)(c1cccc(Cl)c1)n1c(/C=C/c2ccccc2Cl)nc2ccccc21 | nt | nt | nt | 0.095µM* | nt
COc1ccc(Cl)cc1C(=O)Nc1ccc2oc(-c3ccc(C(C)(C)C)cc3)nc2c1 | nt | nt | -5% | 9.5µM* | nt
COc1ccc(NC(=O)c2cc([N+](=O)[O-])ccc2O)cc1 | ? | 0.0003µM* | nt | 0.13µM* | 0.002µM*
C/C(=N\NC(=O)c1c[nH]c2ccccc12)c1ccco1 | 7.9µM* | 4µM* | 14µM* | 12µM* | 5.6µM*
CCOc1ccccc1CN(CCc1ccc2c(c1)OCO2)Cc1cc(OC)c(OC)cc1OC | nt | nt | -28% | -6% | nt
COC(=O)C[C@H]1c2ccccc2[C@H]2C(=C[C@@H](C)[C@H]3C(=O)N(O)C(=O)[C@H]32)N1C(=O)OC | nt | nt | 2%[9.22 µM] | nt | nt
Cc1c(Cl)cccc1NC(=O)CSc1ncnc2c1sc1ccccc12 | nt | nt | nt | -1% | nt
O=C(/C=C/Nc1ccc(F)cc1)c1ccco1 | 2.1µM* | 2.8µM* | 16µM* | 0.95µM* | 4µM*
O=C(N/N=C/c1cccc(NC(=O)c2ccc(Cl)cc2)c1)c1cccc(O)c1 | -3% | 2.8µM* | nt | 1.9µM* | 1.3µM*
COc1cccc2oc(-c3ccco3)cc(=O)c12 | ? | ? | 16µM* | 15µM* | ?
CCOc1ccc2nc(/N=C/c3c(C)[nH]n(-c4ccccc4)c3=O)sc2c1 | ? | ? | 22µM* | 6.7µM* | ?
O=C(Cn1c(=O)n(-c2ccccc2Cl)c(=O)c2sc3ccccc3c21)N1CCCC1 | nt | nt | 8% | -4% | nt
Cc1ccnc(N2CCCC(C(=O)Nc3ccc(C)c(C)c3)C2)n1 (configuration not stated) | -18% | -1% | nt | 1% | 3%
Oc1ccc(/C=N/Nc2nc(-c3cccnc3)nc3ccccc23)c(O)c1 | -3% | 4% | nt | 4.8µM* | -1%
COc1cccc(C(=O)/C=C2\Sc3ccccc3N2C)c1 | 1.5µM* | 0.89µM* | 6.3µM* | 1.1µM* | 0.71µM*
S=C(Nc1ccc2[nH]ccc2c1)NC1CCCCC1 | 11% | 2.5µM* | nt | 13µM* | 2.5µM*
Cc1cc(C)cc(NC(=O)N2CCC(C(N)=O)(N3CCCCC3)CC2)c1 | nt | nt | -8% | 3% | nt
COc1ccc(/C=N/NC(=O)c2nc(-c3ccccc3)n(-c3ccccc3)n2)c(O)c1 | ? | -20% | -108% | ? | -21%
Cc1ccc(C)c(NC(=O)c2cc(C)nc3ccccc23)c1 | -3% | 0% | nt | -2% | 0%
CCc1cccc(C)c1NC(=O)Cn1nnc(-c2nc(-c3ccccc3F)no2)c1N | nt | nt | nt | -1% | nt

Compound activity (PubChem)
